Hedgehog inh: Sonic Hedgehog pathway inhibition. inhibition, % (concentration not given with the values). 22,000 tested, 2.1% active. Shh-LIGHT2 Gli-luciferase reporter, 30 h. AID 2313;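 active = mean inhibition across valid replicates above about 65%, limit read from the data; inconclusive = mean under the limit, yet half or more replicates past it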;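 also: pathway switched on by Shh-conditioned medium diluted 1 in 25 in low serum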
NOMO-1 viab: STK33 inhibitor candidate reducing NOMO-1 cell viability. inhibition, % (test concentration not listed). NOMO-1 AML viability, CellTiter-Glo luminescence, 72 h. 37,000 tested, 7.5% active; in the data active = inhibition above about 80%; inconclusive = no clear call, values can overlap the other calls
MITF inhib: MITF inhibition | inhibition, % (concentration not given with the values) | TRPM1 promoter luciferase, luminescence, 24 h | 37,000 tested, 0.28% active; in the data active = inhibition above about 85%; inconclusive = no clear call, values can overlap the other calls; inactive = below about 68%;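 also: human melanocyte line stably carrying TRPM1 promoter luciferase reporter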
Numbers stand for hits. This is a sample that favours compounds with a hit; in the whole collection about 7.8% have one here.

Screening O=C(CSc1n[nH]c(-c2ccccc2Cl)n1)c1ccc(O)c(O)c1 returned NOMO-1 viab inactive and MITF inhib inactive.
Screening COc1ccc(NC(=O)Nc2ccc3c(c2)CC(=O)N([C@H](C)CO)C[C@H](C)[C@H](CN(C)S(=O)(=O)c2ccc(C)cc2)O3)cc1 returned Hedgehog inh inactive, NOMO-1 viab 122 and MITF inhib inactive.
`Cn1c(SCC(=O)c2ccc([N+](=O)[O-])cc2)nnc1-c1cccs1` gave NOMO-1 viab inactive and MITF inhib inactive.
CS(=O)(=O)N(CC(=O)Nc1ccc2c(c1)OCCO2)c1cc(Cl)c(Cl)cc1Cl was read as NOMO-1 viab inactive and MITF inhib inactive.
For C[C@@H]1CN([C@H](C)CO)C(=O)c2cccc(NC(=O)c3nc4ccccc4s3)c2O[C@H]1CN(C)Cc1ccc(Cl)c(Cl)c1 the results were Hedgehog inh inactive, NOMO-1 viab 91 and MITF inhib inactive.
Screening COc1cc(NC(=O)Cc2ccc(F)cc2)cc(S(=O)(=O)c2ccc(Cl)cc2)c1 returned Hedgehog inh inactive, NOMO-1 viab inactive and MITF inhib inactive.
Screening CCOC(=O)c1c(NC(=S)Nc2cnccn2)sc(C)c1-c1ccccc1 returned NOMO-1 viab inactive and MITF inhib inactive.
Screening C[C@@H]1CN([C@@H](C)CO)C(=O)c2cc(NC(=O)CCC(F)(F)F)ccc2O[C@@H]1CN(C)Cc1ccc(Cl)c(Cl)c1 returned NOMO-1 viab 93 and MITF inhib inactive.
Screening NC(=O)c1ccc(NC(=O)C2CCCN(S(=O)(=O)c3ccc(Br)cc3)C2)cc1 (stereo unspecified) returned NOMO-1 viab inactive and MITF inhib inactive.
Screening Cc1noc(C)c1S(=O)(=O)N(C)C[C@H]1Oc2ccc(NC(=O)Nc3ccccc3)cc2CC(=O)N([C@@H](C)CO)C[C@@H]1C returned Hedgehog inh inactive, NOMO-1 viab inactive and MITF inhib inactive.
`CC(=O)O[C@@H]1CC2C(C)(C)C(=O)C=C[C@]2(C)C2CC[C@@]3(C)[C@H](c4ccoc4)OC(=O)[C@H]4O[C@]43[C@@]21C` (stereo partly specified) gave Hedgehog inh inactive, NOMO-1 viab inactive and MITF inhib inactive.
For Cc1nc(SCCC(=O)Nc2ccccc2C#N)nc2cc3c(cc12)CCC3 the results were NOMO-1 viab inactive and MITF inhib inactive.
`c1ccc(CSc2nccc(-c3ccc4c(c3)CCO4)n2)cc1` gave Hedgehog inh inactive, NOMO-1 viab inactive and MITF inhib inactive.
`COc1ccc(NC(=O)c2ccc(-c3ccc(-c4noc(C)n4)cc3C)cc2)cc1OCCN(C)C` gave Hedgehog inh inconclusive, NOMO-1 viab 115.4 and MITF inhib inactive.
S=C(c1ccccc1)N1CCN(Cc2ccccc2)CC1 was read as Hedgehog inh inactive, NOMO-1 viab inactive and MITF inhib inactive.
`C[C@@H]1CN([C@H](C)CO)C(=O)Cc2cc(NC(=O)Nc3cccc4ccccc34)ccc2O[C@@H]1CN(C)Cc1ccncc1` gave NOMO-1 viab inactive and MITF inhib inactive.
For COCCNC(=O)c1c(NC(=O)c2nc(SC)ncc2Cl)sc2c1CCCC2 the results were NOMO-1 viab 137.6 and MITF inhib inactive.
Screening COc1ccc(CN(C)C[C@H]2Oc3c(NC(=O)c4ccc(-c5nccs5)cc4)cccc3C(=O)N([C@H](C)CO)C[C@@H]2C)cc1 returned Hedgehog inh inactive, NOMO-1 viab inactive and MITF inhib inactive.
Screening C=C1C(=O)O[C@@H]2C[C@H](C)[C@@H]3CC(=O)C(C)=C3C[C@H]12 returned Hedgehog inh inactive, NOMO-1 viab 121 and MITF inhib inactive.
CC(C)NC(=O)Nc1ccc2c(c1)CC(=O)N([C@@H](C)CO)C[C@H](C)[C@@H](CN(C)Cc1ccc(-c3ccccc3)cc1)O2 was read as Hedgehog inh inactive, NOMO-1 viab inactive and MITF inhib inactive.
For C[C@H]1CN([C@@H](C)CO)C(=O)Cc2cc(NC(=O)CCC(F)(F)F)ccc2O[C@@H]1CN(C)Cc1ccc(-c2ccccc2)cc1 the results were Hedgehog inh inactive, NOMO-1 viab 97 and MITF inhib inactive.
For Cc1ccc2c(c1)C(O)(CC(=O)c1ccccc1[N+](=O)[O-])C(=O)N2 (stereo unspecified) the results were NOMO-1 viab inactive and MITF inhib inactive.
For CCOC(=O)CC1=NN(c2ccccc2)C(=O)/C1=C\c1cc(OC)c(OC)cc1OC the results were NOMO-1 viab inactive and MITF inhib inactive.
For CCOC(=O)CSc1nncc(=O)[nH]1 the results were Hedgehog inh inactive, NOMO-1 viab inactive and MITF inhib inactive.
For Cc1ccc(S(=O)(=O)N(C)C[C@@H]2Oc3ccc(NC(=O)Nc4ccc(F)cc4)cc3C(=O)N([C@@H](C)CO)C[C@H]2C)cc1 the results were Hedgehog inh inactive, NOMO-1 viab inactive and MITF inhib inactive.
`C[C@H](CO)N1C[C@H](C)[C@@H](CN(C)Cc2ccc(C(=O)O)cc2)Oc2c(NC(=O)c3nc4ccccc4s3)cccc2C1=O` gave Hedgehog inh inactive, NOMO-1 viab inactive and MITF inhib inactive.
Screening C[C@@H]1CN([C@H](C)CO)C(=O)c2cccc(NC(=O)CCCCCC(=O)Nc3ccccc3N)c2O[C@@H]1CN(C)C(=O)Nc1ccc(F)cc1 returned NOMO-1 viab inactive and MITF inhib inactive.
Screening CSc1ccccc1NC(=O)CN(C)S(=O)(=O)c1ccc(C)cc1 returned NOMO-1 viab inactive and MITF inhib inactive.
`C[C@@H]1CN([C@@H](C)CO)C(=O)c2cc(NS(=O)(=O)c3ccc(F)cc3)ccc2O[C@H]1CN(C)Cc1ccc(C(=O)Nc2ccccc2N)cc1` gave NOMO-1 viab inconclusive and MITF inhib inactive.
Screening C[C@@H]1CN([C@@H](C)CO)C(=O)c2cccc(NC(=O)c3ccc(-c4nccs4)cc3)c2O[C@H]1CN(C)Cc1ccc(Oc2ccccc2)cc1 returned Hedgehog inh inactive, NOMO-1 viab 111.3 and MITF inhib inactive.
CCC(C)C(=O)c1c(O)cc2c(c1O)CC(CC=C(C)C)C(C)(C)O2 (stereo unspecified) was read as Hedgehog inh inactive, NOMO-1 viab 88.2 and MITF inhib inactive.
For O=C(COc1ccc(C2CCCCC2)cc1)Nc1cccc(-c2nc3ncccc3o2)c1 the results were NOMO-1 viab inactive and MITF inhib inactive.
Screening CCOc1ccccc1NC(=O)C(C)Oc1ccc(OC)cc1 (stereo unspecified) returned NOMO-1 viab 105.1 and MITF inhib inactive.
`Cc1cc(C)c(S(=O)(=O)N2CCN(CC(O)COc3ccc4ccccc4c3)CC2)c(C)c1` (stereo unspecified) gave NOMO-1 viab inactive and MITF inhib inactive.
For COc1ccc(NC(=O)Nc2ccc3c(c2)CC(=O)N([C@@H](C)CO)C[C@H](C)[C@H](CN(C)S(=O)(=O)c2ccc(Cl)cc2)O3)cc1 the results were Hedgehog inh inactive, NOMO-1 viab 112 and MITF inhib inactive.
Screening N#Cc1c(SCC(=O)c2ccc(F)cc2)nsc1SCC(=O)c1ccc(F)cc1 returned Hedgehog inh 81, NOMO-1 viab inactive and MITF inhib inactive.
`NC(=O)C1(N2CCCCC2)CCN(CC(=O)Nc2ccc(Cl)cc2)CC1` gave NOMO-1 viab inactive and MITF inhib inactive.
`O=C(CC1(O)C(=O)Nc2ccc(Br)cc21)c1ccc(NS(=O)(=O)c2ccccc2)cc1` (stereo unspecified) gave NOMO-1 viab inactive and MITF inhib inactive.
Cc1ccc(NC(=O)CSc2nnc(-c3ccco3)n2C)c(Br)c1 was read as NOMO-1 viab inactive and MITF inhib inactive.
For O=C(NCCO)c1cc[n+](CC(=O)c2cccs2)cc1 the results were NOMO-1 viab inactive and MITF inhib inactive.
COc1ccc(-c2nc3ccccc3s2)cc1NC(=O)COc1ccc(Cl)cc1Cl was read as NOMO-1 viab inactive and MITF inhib inactive.
Screening COc1ccccc1CC(=O)Nc1ccc(-c2nnc(-c3ccccc3)o2)cc1 returned NOMO-1 viab inactive and MITF inhib inactive.
